PubChem BioAssay (NCI)
About 83,000 compounds went through this panel and 20% of them were active in at least one assay; those are over-represented in the sample as a whole.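 Treatment: one concentration, 48 hours, 96-well format. Scoring: percent growth, with anything below 10 considered active.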 Unmarked numbers belong to inactive results. Active and inactive are the calls of the source.

What follows are molecules tested on HL-60(TB) leukemia (assay: NCI-60 one-dose screen, 48 h (100 = growth as untreated, 0 = no growth, -100 = all killed)). Conditions: 10 µM unless noted.
O=C(NC1CCN(Cc2ccccc2)CC1)c1cc(-c2cccnc2)nc2ccc(Cl)cc12 showed a growth of 73.9%. CCOC(=O)NN1CC(O)=C(c2nc(-c3ccc(Br)cc3)cs2)C1=N showed a growth of 98.8%. In the case of COc1ccc(-c2nn(-c3ccc(NC(=O)Nc4cc(C(F)(F)F)cc(C(F)(F)F)c4)cc3)cc2-c2ccncc2)cc1Cl, the growth is reported as 4.01% (active). With O=C1/C(=C\c2cccc(OCCCCCOc3ccc(Cl)cc3)c2)N=C2SCCCN12 the growth was 36%. In the case of COc1cc(/C=N/NC(=O)c2ccc(-n3cc(-c4ccccc4)nn3)cc2)cc(OC)c1OC, the growth is reported as 101%. FC(F)(F)c1ccc(-c2cnc(Br)nc2NC2CCCCCC2)cc1 was tested, and the growth was 8.9% (active). In the case of COc1ccc2occ(C3=C(c4c[nH]c5ccccc45)C(=O)NC3=O)c2c1, the growth is reported as 20.8%. With N[C@H]1CCC[C@@H]1NCCCCN1C(=O)c2cccc3cccc(c23)C1=O the growth was 85.5%. C=C1CC[C@H](C(C)C)[C@@H]2[C@H]1[C@H]1CC(=C)[C@@H](O)CC[C@@](C)(O)[C@@H]2O1 was tested, and the growth was 103%. COc1cccc2cc(N(C)c3ncnc4ccccc34)ccc12 was tested, and the growth was -29.1% (active). In the case of CN1C(=O)C(=Cc2coc3ccc(Br)cc3c2=O)C(=O)N(C)C1=O, the growth is reported as 111%. Work on COc1ccc(C(=O)/C=C/c2ccccc2)cc1S(N)(=O)=O yielded a growth of 64.2%. COc1nc(N)nc(-n2c(-c3ccc(C)cc3)nc3ccccc32)c1NCc1ccc(C)cc1 showed a growth of 101%. In the case of O=c1[nH]c(-c2ccccc2)nc2sc3cc(O)ccc3c12, the growth is reported as -33.5% (active). With O=C1Cc2cc(CCN3CCN(c4nsc5ccccc45)CC3)c(Cl)cc2N1 the growth was 108%. With COc1cc(C2C=C(c3cccc(NC(C)=O)c3)Nc3ncnn32)cc(OC)c1OC (stereo not given) the growth was -35.2% (active). Work on c1cc(-c2nnc(SSc3ncnc4nc[nH]c34)o2)ccn1 yielded a growth of 18%. In the case of C=C(C(=O)c1ccccc1)C(NC(C)(C)C)c1ccccc1 (stereo not given), the growth is reported as -14.7% (active). For CN1CCN(c2ccc(Nc3ncc4[nH]c(=O)n(Cc5ccccc5N)c4n3)cc2)CC1, the growth was 97.2%. For CC(=O)N1N=C(c2ccc(Nc3nc(Nc4ccc(F)cc4)nc(Nc4ccc(F)cc4)n3)cc2)CC1c1ccc(N(C)C)cc1 (stereo not given), the growth was 10% (active). For C=C1C(=O)O[C@H]2[C@H]1CC/C(COC(=O)c1cn(C)c3ccccc13)=C\CC[C@@]1(C)O[C@@H]21, the growth was 2.98% (active). Molecule CC(C)N1CCN(c2ccc(OC[C@H]3CO[C@](Cn4cncn4)(c4ccc(Cl)cc4Cl)O3)cc2)CC1 has a growth of 91.3%. With CCC(=O)c1c(C)[nH]c(C)c1C the growth was 92.8%. In the case of O=C(CN1CCOCC1)Nc1ccc(Cn2nnc3c2C(=O)c2nnn(Cc4ccc(NC(=O)CN5CCOCC5)cc4)c2C3=O)cc1, the growth is reported as -39.1% (active). For COc1cc(NCCN(CC(C)C)CC(C)C)c2ncc(C)cc2c1, the growth was 88.2%. Molecule Cc1ccc(NC(=O)Nc2nc3ccccc3s2)cc1NC(=O)Nc1nc2ccccc2s1 has a growth of 106%. O=C(Nc1ccc(-n2cc(-c3ccncc3)c(-c3ccc(O)c(Cl)c3)n2)cc1)c1ccc(Cl)c(Cl)c1 gave a growth of 14.7%. With CCCCCCCCCCCCNC(=O)[C@H]1CSC(c2cc3ccccc3s2)N1 (stereo not given in full) the growth was -33.3% (active). COC(=O)/C=C1\SC(=Nc2ccc(C(F)(F)F)cc2)N(CCc2c[nH]c3ccccc23)C1=O was tested, and the growth was -55.4% (active). Cc1cc(N2CCCCCC2)nc(NC2CCCC(Nc3ccnc4cc(Cl)ccc34)C2)n1 (stereo not given) was tested, and the growth was -71.3% (active). For CCN(CC)CCCNc1cc(OC)cc2cccnc12, the growth was 94.7%. For Cc1ccc(S(=O)(=O)c2c(COC(=O)c3cccc(C)c3)c(-c3ccccc3)nn2C)cc1, the growth was 30.2%. For COC(=O)/C=C1/SC(N2N=C(c3cccs3)CC2c2ccc(F)cc2)=NC1=O (stereo not given), the growth was -7.95% (active). With COc1ccc(/C=C2\NC(=S)NC2=O)cc1 the growth was 91.6%. For COc1cc(Nc2cc(O)c3c(=O)cc(-c4ccccc4)oc3c2)cc(OC)c1, the growth was -35.7% (active). COc1cc(C2CC(=O)Nc3c2c(C)nn3-c2nc3ccccc3[nH]2)cc(OC)c1O (stereo not given) showed a growth of 43.7%. For O=c1c2ccccc2oc2ccc(OCCCCCCN3CCCCCC3)cc12, the growth was -47.9% (active). In the case of COc1ccc(C(=O)C(CN(C)C)CN(C)C)cc1, the growth is reported as 3.54% (active). With CC1(C)C(=O)/C(=C\c2cccnc2)C[C@]2(C)[C@H]3CC[C@@H]4[C@H]5[C@H](C(=O)/C=C/c6cccnc6)CC[C@]5(C(=O)O)CC[C@@]4(C)[C@]3(C)CC[C@@H]12 the growth was 0.806% [100 µM] (active). With Cc1nn(-c2ccccc2)c(-n2ccnc2)c1/C=N/Nc1nc(-c2ccc(F)cc2)cs1 the growth was 94.4%.
